Test results from the supplement of paper PMC3334620.
The full ranking holds about 33,000 sequences; the median of “E-score (-0.5 to 0.5)” is about -0.012, and the highest 2% start at about 0.29. This is one part of a sample in which the highest values are shown more often than they occur.

The sequences below were run against T1, Ybr033w (UniProt P38073) (assay: PBM E-score (8-mer binding enrichment) (E-score (-0.5 to 0.5)); higher = stronger / more preferred TF binding). Conditions: protein concentration: 200 nM; construct: GST-full length.
T1 sequence: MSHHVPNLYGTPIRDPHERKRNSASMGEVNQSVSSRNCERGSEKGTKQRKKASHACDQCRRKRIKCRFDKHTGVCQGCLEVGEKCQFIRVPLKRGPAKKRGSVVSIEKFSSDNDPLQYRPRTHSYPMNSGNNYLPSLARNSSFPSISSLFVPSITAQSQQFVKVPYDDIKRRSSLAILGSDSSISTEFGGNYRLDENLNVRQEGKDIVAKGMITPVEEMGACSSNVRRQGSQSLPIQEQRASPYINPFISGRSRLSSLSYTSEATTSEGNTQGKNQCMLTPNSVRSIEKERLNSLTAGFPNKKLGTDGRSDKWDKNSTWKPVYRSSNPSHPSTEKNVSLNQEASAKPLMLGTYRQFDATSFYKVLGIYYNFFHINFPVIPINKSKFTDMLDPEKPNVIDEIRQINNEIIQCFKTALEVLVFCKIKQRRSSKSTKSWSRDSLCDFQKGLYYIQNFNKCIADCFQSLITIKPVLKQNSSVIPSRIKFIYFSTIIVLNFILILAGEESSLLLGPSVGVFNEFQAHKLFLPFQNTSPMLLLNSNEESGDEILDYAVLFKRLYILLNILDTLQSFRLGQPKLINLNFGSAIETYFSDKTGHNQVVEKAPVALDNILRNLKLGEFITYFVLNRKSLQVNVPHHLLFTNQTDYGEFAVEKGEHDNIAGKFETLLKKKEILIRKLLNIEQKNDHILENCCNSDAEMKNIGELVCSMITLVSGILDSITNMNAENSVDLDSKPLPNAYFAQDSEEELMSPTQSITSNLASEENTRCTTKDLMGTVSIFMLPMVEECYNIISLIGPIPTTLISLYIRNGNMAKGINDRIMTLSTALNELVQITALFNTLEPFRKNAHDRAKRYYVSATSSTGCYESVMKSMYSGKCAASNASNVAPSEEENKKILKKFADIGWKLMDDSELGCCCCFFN
Procedure, shortened: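 Universal all-10-mer Agilent arrays, fresh or stripped once, were converted to double-stranded form by primer extension. GST-tagged yeast transcription factors from PURExpress in vitro transcription/translation, full-length or DNA-binding domain only, were applied at about 100-200 nM and detected with fluorescent anti-GST. After masliner normalisation, the Universal PBM Analysis Suite scored each ungapped eight-base word together with its reverse complement by E-score.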

Sequence | PBM E-score
AACGACAA | 0.175
AATACTTC | 0.21
CGGACAAA | 0.297
TATGGCAA | -0.151
ATTCGCCG | 0.0215
CTGTGAGC | -0.0445
CCCAAAAA | -0.19
AAGCAAGG | -0.0139
GATAATTA | 0.361
TCAATTAA | 0.252
ACTGCACC | -0.018
ATAATTCA | 0.241
ACTACTGG | 0.017
AAATAGAG | 0.247
GCTGCTCA | -0.11
AGCACTCC | -0.0492
ATATGATA | 0.347
ACAAGAAA | 0.206
GGCCTAAC | -0.013
ATACAATC | 0.0522
CCGACCAA | -0.0529
CATATTAG | 0.202
AATTGACG | -0.0634
AGCTAATA | 0.078
CCATTTGC | 0.0186

Sequence | PBM E-score
AGTGCTTA | -0.00926
GTGGAAGA | 0.137
GGGAAAAC | 0.0792
CCGCTTGA | -0.162
AAATTGAA | 0.127
CATATTTA | 0.28
CGGGATTA | 0.312
AACCATAG | 0.0244
ACTAGGGA | -0.159
AAATGATT | 0.273
AATTGTTC | 0.339
ATGCGACA | 0.0689
CATAATCC | 0.0679
CATTAAAA | 0.319
TCACACGA | -0.00326
TCATATAA | 0.179
AGTTGGAT | 0.288
CGTATAGC | -0.0573
GATATTAA | 0.251
ATTGAAAA | 0.289
CACCTAGC | -0.236
CCAGAGCA | -0.0441
GAACTTCA | 0.0447
AATCTTCT | 0.132
GAGAACTA | 0.101

Sequence | PBM E-score
GTACAAAC | 0.0352
CACTACTA | 0.094
AATTAATA | 0.429
GCGGGACA | -0.243
CGCTACAA | 0.111
TTAACGAA | 0.296
ACTCCTCC | -0.182
TAGTATCA | 0.319
ACGTATAC | 0.181
GATTAATC | 0.435
AAGATTTC | 0.169
GAACAATC | 0.323
TCTGCGCA | 0.0104
AATTAAGT | 0.305
AAAGTCTA | -0.00319
GCGCTGAA | -0.0684
AAGAAATT | 0.281
CGGAGAAA | 0.39
ATTAATAC | 0.306
ACGGATAT | 0.192
GATTGTAC | 0.0766
AACATAAC | 0.281
GTTCATTA | 0.221
ACTATATA | 0.309
CTTAGCTC | -0.12

Sequence | PBM E-score
AATAATAC | 0.245
AATAAAGT | 0.265
AGAGGAAT | -0.012
AAGTAATA | 0.0769
ACAGCCTG | -0.0521
AGAGGAGG | -0.26
AAATACTA | 0.224
ACGGATTA | 0.233
AAGATTAC | 0.101
ACAATCTC | 0.0789
ATGACTGG | -0.17
ATTATGTA | 0.312
ACGGCTTG | -0.0473
AACTCTGG | -0.0682
CGTCTGTA | -0.11
GAGACGCC | -0.0848
ATAATTAG | 0.272
TAATATCA | 0.319
AAAGTGAA | 0.164
GCTGCAGA | -0.101
AATGCAAA | 0.274
CGTAATTC | 0.0565
ACGGATAA | 0.276
GTCGCATA | 0.214
AGTATTTG | 0.159

Sequence | PBM E-score
TGCTATAA | 0.0493
ATTCGGAA | 0.269
AAACTTCA | 0.293
TAGACGCA | -0.0494
TAATTCTA | 0.288
CAGTAATC | -0.0846
ACTTATAC | 0.244
AGGGTGGG | -0.0779
ATGCTGCG | -0.15
GCGGAATA | 0.293
CTCAATGC | -0.0435
AGTTAATC | 0.368
CCTAGGAC | -0.087
ATAATTTA | 0.338
GAAATACA | 0.14
GATTAATA | 0.328
ATATCTTG | 0.288
ATTGAAAT | 0.296
ATGACGCA | -0.0224
ACTTGATG | 0.218
AGTAGTTA | 0.0431
CGATGAAC | -0.00159
ATTGTAGA | 0.295
GATATCGC | 0.119
GTTGGCGA | -0.0105

Sequence | PBM E-score
AAAATGAA | 0.081
AGTATTGC | 0.169
GACTAGTA | 0.0157
GCGGGGAC | -0.22
AAAGGAAC | 0.163
AATACAAG | 0.252
AGGAATAC | -0.131
TACCAATA | 0.0786
TGACCACA | 0.0413
ATAGGTAG | 0.0525
CTATCCAG | 0.062
GATTAAAA | 0.311
TATTTGAA | 0.255
ATTGATCA | 0.051
AGCTCTGG | -0.197
AACAATAC | 0.157
AAATAGTC | 0.0679
CATTTAAA | 0.21
TCCAATCA | 0.0621
ATAATACC | 0.187
AGTTATTG | 0.223
ATCAATTA | 0.365
ATAGAGCG | -0.117
ACGCGACT | -0.174
CTTTAAAA | 0.2

Sequence | PBM E-score
GCGAGGAA | 0.125
GAAAAAAA | 0.37
AACTTATG | 0.223
CACTTGCA | -0.0412
CCAAGCGA | -0.0712
CAAAAATG | 0.157
AGTAGATC | 0.164
AGGAAAAG | 0.038
AATATCGT | 0.33
GGGAATAA | 0.355
CTGATTCC | -0.0421
TTACAAAA | 0.268
AGAGTCTA | -0.16
ATGATCCA | 0.162
TTACCTAA | 0.156
ATTTCTTC | 0.313
CCTAAAAG | -0.226
ACCATGAC | -0.0754
CGGATGAG | -0.0297
CTATTCCA | 0.17
ACTTGGAC | 0.127
ACTGGAAC | 0.072
